Rows were chosen to be rich in hits. Some 3% of all compounds tested hit in one or more screens of this group.
PP5 primary = PP5 phosphatase inhibitors, primary screen, biochemical, fluorescence; purified PP5c, OMFP substrate fluorescence; 320,000 tested, 0.18% active; AID 1987, 2009; inhibition, % at 6.7 µM; Serine/threonine-protein phosphatase 5 (Homo sapiens), P53041;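 active means inhibition above the campaign's mean inhibition across all tested compounds plus 3 SD, cut at about 9.5% in these data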;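 further: 0% = DMSO only and 100% = 100 µM cantharidin control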
Target sequence (P53041 whole entry, looked up): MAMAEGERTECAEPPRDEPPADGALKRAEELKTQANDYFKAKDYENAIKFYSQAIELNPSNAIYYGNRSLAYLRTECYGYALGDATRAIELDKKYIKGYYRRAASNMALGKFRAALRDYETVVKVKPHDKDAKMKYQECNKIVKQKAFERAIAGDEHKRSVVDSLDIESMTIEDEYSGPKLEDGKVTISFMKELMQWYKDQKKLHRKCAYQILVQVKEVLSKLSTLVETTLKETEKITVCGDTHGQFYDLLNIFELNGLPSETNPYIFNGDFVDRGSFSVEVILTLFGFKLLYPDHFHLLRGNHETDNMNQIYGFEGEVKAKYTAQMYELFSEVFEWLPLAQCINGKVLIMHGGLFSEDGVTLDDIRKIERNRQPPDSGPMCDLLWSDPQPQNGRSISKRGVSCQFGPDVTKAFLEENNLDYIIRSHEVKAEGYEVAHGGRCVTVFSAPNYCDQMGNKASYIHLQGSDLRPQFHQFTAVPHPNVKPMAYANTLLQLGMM
PAFAH2 inh = PAFAH2 enzyme inhibitors, primary screen, biochemical, fluorescence polarization, human | Platelet-activating factor acetylhydrolase 2, cytoplasmic (Homo sapiens), Q99487 | recombinant PAFAH2, FP-rhodamine activity probe | inhibition, % at 3.39 µM | 340,000 tested, 0.99% active;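 active means inhibition above the mean over all tested compounds plus 3 SD, cut at about 30% in these data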;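 further: inhibitors block probe labeling of enzyme so polarization drops; 0% = enzyme with DMSO and 100% = wells lacking PAFAH2 protein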
pPAFAH inh = pPAFAH enzyme inhibitors, primary screen, biochemical, fluorescence polarization, human; recombinant pPAFAH, FP-rhodamine probe fluorescence polarization; 330,000 tested, 1.5% active; AID 463082, 2010; Platelet-activating factor acetylhydrolase (Homo sapiens), Q13093; inhibition, % at 3.39 µM;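 active means inhibition above the mean inhibition across the screen plus 3 SD, cut at about 25% in these data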;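 further: inhibitors block binding of the rhodamine activity-based probe so polarization drops; 0% = enzyme with DMSO and 100% = wells lacking pPAFAH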
CTSL1 counter = Fasciola hepatica cathepsin L1 inhibitors, primary screen, counter-screen for PFM18AAP inhibitor project, biochemical, QFRET, fluorogenic peptide substrate; recombinant F. hepatica cathepsin L1, Z-Leu-Arg-MCA fluorescence; inhibition, % at 5.96 µM; 300,000 tested, 0.49% active;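 active means inhibition above the mean of all tested compounds plus 3 SD, set per screening campaign, cut at about 17% in these data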;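 further: 0% = plate median of test compound wells and 100% = 1 µM Z-Phe-Ala-diazomethylketone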
PAFAH1B2 FP inh = PAFAH1B2 enzyme inhibitors, primary screen, biochemical, fluorescence polarization, human | Platelet-activating factor acetylhydrolase IB subunit alpha2 (Homo sapiens), P68402 | recombinant PAFAH1B2, FP-rhodamine activity probe | inhibition, % at 3.39 µM | 340,000 tested, 1.2% active;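 active means inhibition above the mean of all tested compounds plus 3 SD, cut at about 24% in these data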;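 further: 0% = enzyme with DMSO and 100% = wells lacking PAFAH1B2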
PAFAH1B3 FP inh = PAFAH1B3 enzyme inhibitors, primary screen, biochemical, fluorescence polarization, human. Platelet-activating factor acetylhydrolase IB subunit alpha1 (Homo sapiens), Q15102. recombinant PAFAH1B3, FP-rhodamine probe. inhibition, % at 3.39 µM. 340,000 tested, 0.28% active;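 active means inhibition above the screen-wide average of all tested compounds plus 3 SD, cut at about 25% in these data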;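 further: 0% = enzyme with DMSO only and 100% = wells lacking PAFAH1B3 protein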
PAFAH2 FP conf = PAFAH2 enzyme inhibitors, confirmation, biochemical, fluorescence polarization, human; recombinant PAFAH2, FP-rhodamine activity probe; AID 493030, 2011; shares compounds with PAFAH2 inh; 2,300 tested, 65% active; inhibition, % at 3.39 µM;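 active means mean inhibition over three repeats above a set limit taken from the earlier primary screen, cut at about 30% in these data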;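 further: inhibitor blocks binding of rhodamine activity probe so polarization falls; 0% = enzyme with DMSO and 100% = wells lacking PAFAH2 protein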
Active calls of the source: *.

NC(=O)COC(=O)c1ccccc1SCC(=O)NC1CCCCCCC1 was read as PP5 primary -1, PAFAH2 inh 39*, pPAFAH inh 6, CTSL1 counter 4, PAFAH1B2 FP inh 7, PAFAH1B3 FP inh -4 and PAFAH2 FP conf 37*.
`CC(NC(=O)COC(=O)c1ccccc1SCC(=O)N1CCCC1)c1ccccc1` (configuration not stated) gave PP5 primary -1, PAFAH2 inh 51*, pPAFAH inh 6, CTSL1 counter -4, PAFAH1B2 FP inh 2, PAFAH1B3 FP inh 1 and PAFAH2 FP conf 42*.
`COc1cc(/C=C/C(=O)OCC(=O)N2CCC(Cc3ccccc3)CC2)ccc1O` gave PP5 primary 5, PAFAH2 inh 14, pPAFAH inh 12, CTSL1 counter -1, PAFAH1B2 FP inh -2 and PAFAH1B3 FP inh 6.
Screening O=c1oc(-c2ccccc2Br)nc2ccccc12 returned PP5 primary 0, PAFAH2 inh 56*, pPAFAH inh 0, CTSL1 counter -2, PAFAH1B2 FP inh -1, PAFAH1B3 FP inh 0 and PAFAH2 FP conf 31*.
Cc1[nH]c(=S)c(C#N)c(-c2ccco2)c1C(=O)N(C)C was read as PP5 primary 0, PAFAH2 inh 16, pPAFAH inh 13, CTSL1 counter 2, PAFAH1B2 FP inh 5 and PAFAH1B3 FP inh 0.
Screening Cc1c(C(C)NC(=O)c2cc(COc3cccc4cnccc34)on2)cnn1C (configuration not stated) returned PP5 primary 0, PAFAH2 inh -4, pPAFAH inh 5, CTSL1 counter -1, PAFAH1B2 FP inh -2 and PAFAH1B3 FP inh 5.
Screening N/C(=N\OS(=O)(=O)c1ccc2ccccc2c1)c1cccnc1 returned PP5 primary -1, PAFAH2 inh 1, pPAFAH inh 5, CTSL1 counter 2, PAFAH1B2 FP inh -1 and PAFAH1B3 FP inh 10.
For Cc1ccc(C(=O)N/C(=C\c2cccs2)C(=O)N2CCOCC2)cc1C the results were PP5 primary -1, PAFAH2 inh 2, pPAFAH inh 0, CTSL1 counter 1, PAFAH1B2 FP inh 4 and PAFAH1B3 FP inh 10.
Screening COc1ccc(NC(=O)COC(=O)c2ccccc2SCC(=O)N2CCCC2)cc1 returned PP5 primary 0, PAFAH2 inh 61*, pPAFAH inh 6, CTSL1 counter -2, PAFAH1B2 FP inh 0, PAFAH1B3 FP inh 1 and PAFAH2 FP conf 62*.
O=C(NNC(=O)C12CC3CC(CC(C3)C1)C2)c1ccccn1 was read as PP5 primary 3, PAFAH2 inh 37*, pPAFAH inh 5, CTSL1 counter -5, PAFAH1B2 FP inh 8, PAFAH1B3 FP inh 16 and PAFAH2 FP conf 18.
`CCOc1cc(C(=O)OCC(=O)Nc2ccc(Cl)cn2)ccc1OCC(=O)N1CCOCC1` gave PP5 primary 3, PAFAH2 inh 83*, pPAFAH inh 22, CTSL1 counter -10, PAFAH1B2 FP inh 2, PAFAH1B3 FP inh 3 and PAFAH2 FP conf 71*.
O=C(COC(=O)c1ccccc1F)NC1CC1 was read as PP5 primary 0, PAFAH2 inh 30*, pPAFAH inh 7, PAFAH1B2 FP inh 5, PAFAH1B3 FP inh 7 and PAFAH2 FP conf 28.
`O=C1CSC(c2ccc([N+](=O)[O-])cc2)N1c1ccc(O)cc1` (configuration not stated) gave PP5 primary 2, PAFAH2 inh -5, pPAFAH inh 0, CTSL1 counter -1, PAFAH1B2 FP inh 22 and PAFAH1B3 FP inh 6.
`O=C(CN1C(=O)C2CC=CCC2C1=O)Nc1nnc(SCc2c(Cl)cccc2Cl)s1` (configuration not stated) gave PP5 primary -1, PAFAH2 inh 78*, pPAFAH inh 12, CTSL1 counter 7, PAFAH1B2 FP inh 9, PAFAH1B3 FP inh 0 and PAFAH2 FP conf 74*.
For Cc1ccc(S(=O)(=O)N(C)C)cc1NC(=O)COC(=O)C1CC1 the results were PP5 primary 1, PAFAH2 inh 43*, pPAFAH inh 1, CTSL1 counter -5, PAFAH1B2 FP inh 1, PAFAH1B3 FP inh -1 and PAFAH2 FP conf 34*.
O=C(COC(=O)c1ccco1)Nc1ccc([N+](=O)[O-])cc1Cl was read as PP5 primary 3, PAFAH2 inh 41*, pPAFAH inh -2, PAFAH1B2 FP inh 1, PAFAH1B3 FP inh 6 and PAFAH2 FP conf 23.
`O=C(COC(=O)c1ccc2c(c1)OCO2)Nc1ncc(Cl)cc1Cl` gave PP5 primary 3, PAFAH2 inh 40*, pPAFAH inh 10, CTSL1 counter -2, PAFAH1B2 FP inh 4, PAFAH1B3 FP inh 2 and PAFAH2 FP conf 37*.
`O=C(COC(=O)C1=COCCO1)Nc1ccc(Oc2ccccc2)cc1` gave PP5 primary 5, PAFAH2 inh 83*, pPAFAH inh 6, CTSL1 counter -3, PAFAH1B2 FP inh -4, PAFAH1B3 FP inh -1 and PAFAH2 FP conf 77*.
`O=C(COC(=O)c1n[nH]c2ccccc12)Nc1ccccc1F` gave PAFAH2 inh 44*, pPAFAH inh -11, PAFAH1B2 FP inh 4, PAFAH1B3 FP inh -5 and PAFAH2 FP conf 43*.
`CC1CCCCC1NC(=O)CSc1nnc(COc2ccccc2Cl)o1` (configuration not stated) gave PP5 primary 4, PAFAH2 inh 4, pPAFAH inh 3, CTSL1 counter 1, PAFAH1B2 FP inh 3 and PAFAH1B3 FP inh 0.
Screening COc1cc(/C=C/C(=O)OCC(=O)NC2CC2)cc(S(=O)(=O)N2CCc3ccccc32)c1OC returned PP5 primary 0, PAFAH2 inh 53*, pPAFAH inh 8, CTSL1 counter -2, PAFAH1B2 FP inh 3, PAFAH1B3 FP inh 4 and PAFAH2 FP conf 38*.
`Cc1ccc(-c2csc(NC(=O)c3ccc(C)o3)n2)cc1` gave PP5 primary 1, PAFAH2 inh -8, pPAFAH inh 4, CTSL1 counter -3, PAFAH1B2 FP inh -1 and PAFAH1B3 FP inh 8.
Cc1ccc(S(=O)(=O)N2CCOCC2)cc1NC(=O)COC(=O)c1ccc(OCc2c(C)noc2C)cc1 was read as PP5 primary 4, PAFAH2 inh 44*, pPAFAH inh 11, CTSL1 counter -1, PAFAH1B2 FP inh 4, PAFAH1B3 FP inh 7 and PAFAH2 FP conf 51*.
`C=CCNC(=O)c1onc(CSc2ccc(F)c(F)c2)c1C(=O)O` gave PP5 primary 1, PAFAH2 inh 20, pPAFAH inh 5, CTSL1 counter -2, PAFAH1B2 FP inh 10 and PAFAH1B3 FP inh 6.
N#Cc1cc(Cl)c(N2CCOCC2)cc1C#N was read as PP5 primary 1, PAFAH2 inh 12, pPAFAH inh -2, CTSL1 counter -1, PAFAH1B2 FP inh 2 and PAFAH1B3 FP inh 3.
`COc1cc(/C=C/C(=O)OCC(=O)N2CCC(C)CC2)ccc1O` gave PP5 primary 1, PAFAH2 inh 56*, pPAFAH inh 5, CTSL1 counter 3, PAFAH1B2 FP inh 3, PAFAH1B3 FP inh 1 and PAFAH2 FP conf 45*.
